# Bioassay records: PubChem BioAssay, National Center for Advancing Translational Sciences (NCATS)
# Most compounds without a hit are left out; they make up all but 2.4% or so of the library.
# Pol eta inh-1: inhibitors of human DNA polymerase eta; recombinant Pol eta, fluorescent DNA replication assay; hit rate 1.2% among 390,000; Q9Y253; Potency, µM (titrated, usually from 114 µM), most hits filed as inhibitors
# Target sequence (Q9Y253 whole entry, looked up): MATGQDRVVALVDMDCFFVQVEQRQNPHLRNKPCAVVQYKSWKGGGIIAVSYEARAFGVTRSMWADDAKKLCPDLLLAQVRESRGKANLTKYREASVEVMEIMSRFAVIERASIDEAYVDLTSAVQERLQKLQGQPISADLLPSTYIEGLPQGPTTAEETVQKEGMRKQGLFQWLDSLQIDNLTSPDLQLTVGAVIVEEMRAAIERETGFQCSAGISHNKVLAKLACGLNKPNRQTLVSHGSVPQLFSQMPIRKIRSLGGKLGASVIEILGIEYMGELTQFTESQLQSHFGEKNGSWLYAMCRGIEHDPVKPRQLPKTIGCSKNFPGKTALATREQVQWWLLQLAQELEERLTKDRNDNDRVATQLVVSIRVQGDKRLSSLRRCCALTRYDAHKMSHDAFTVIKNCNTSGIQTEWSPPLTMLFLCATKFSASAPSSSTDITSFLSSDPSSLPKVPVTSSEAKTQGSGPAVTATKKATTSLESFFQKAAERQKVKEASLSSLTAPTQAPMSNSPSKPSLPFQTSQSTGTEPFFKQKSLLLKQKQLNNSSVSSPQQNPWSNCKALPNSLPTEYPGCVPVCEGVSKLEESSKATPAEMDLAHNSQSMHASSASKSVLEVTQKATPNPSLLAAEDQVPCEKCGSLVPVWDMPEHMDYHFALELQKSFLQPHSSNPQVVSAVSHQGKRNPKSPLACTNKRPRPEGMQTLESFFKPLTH
#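 Pol eta (10 nM) was preincubated with compounds for 15 min at room temperature, after which fluorescent replication substrate (50 nM final) was added to start the reaction. Fluorescence was read kinetically at 0 and 10 min.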
# Pol kappa inh-1: inhibitors of human DNA polymerase kappa | Q9UBT6 | purified Pol kappa, fluorescent DNA synthesis assay, 10 min | Potency, µM (highest dose often 107 µM), hits mostly inhibitors | hit rate 0.53% among 400,000
#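 Kinetic fluorescence readout at 0 and 10 min followed reaction start with substrate at 50 nM final. Beforehand, enzyme (10 nM Pol kappa) stood 15 min with compound at room temperature; buffer-only wells were negative controls.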
# Pol iota inh: blocks human DNA polymerase iota activity | AID 588590 | hit rate 1% among 390,000 | Potency, µM (doses to about 115 µM), actives largely listed as inhibitors | Q9UNA4 | Pol iota fluorescent replication assay, 10 min
#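 Fluorescent replication assay read twice, at 0 min and 10 min after adding 50 nM (final) substrate. Enzyme (10 nM) and compounds were first incubated 15 min at room temperature; enzyme-free buffer wells were negative controls.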
# WRN helicase inh: WRN helicase (human) inhibition. hit rate 0.46% among 360,000. WRN helicase unwinding, fluorescent forked duplex, kinetic. Q14191. Potency, µM (doses to about 114 µM), hits mostly inhibitors; further: nearly all actives have a fitted effect of over 55% in size
#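 WRN at 20 nM final preincubated with compound 15 min at room temperature; reaction started with 100 nM fluorophore/quencher forked duplex oligonucleotide and 2 mM ATP final. Unwinding followed kinetically by red fluorescence (ex 525, em 598 nm).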
# FEN1 inh: human FEN1 inhibition; Recombinant FEN1 flap cleavage, fluorescence, 15 min; hit rate 0.35% among 390,000; AID 588795; P39748; Potency, µM (top dose mostly 114 µM), usual class: inhibitors; further: nearly all actives have a fitted effect of over 65% in size
#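 With each library titrated from low to high concentration, compounds met 10 nM FEN1 for 15 min at room temperature before 50 nM substrate was added; readings at 0 and 15 min fed four-parameter Hill curve fits.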
# POLB inh: blocks human DNA polymerase beta activity | Pol beta primer extension/strand displacement, fluorescence kinetic | Potency, µM (highest dose often 114 µM), usual class: inhibitors | P06746 | hit rate 1.3% among 340,000
#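 10 nM enzyme + cpd, 15 min RT; start with substrate 50 nM final; read 0 min and after 10 min RT. Corrected, normalized data; 4-parameter Hill curve fit.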
# GALK inh confirm: galactokinase (human) inhibition, confirmation. shares compounds with Pol eta inh-1. purified GALK, Kinase-Glo ATP depletion luminescence. Potency, µM (highest dose often 115 µM), most hits filed as inhibitors. hit rate 70% among 150
# GALK redox cs: counter-screen for GALK inhibitors: redox cycling H2O2 generation | shares compounds with Pol eta inh-1 | AID 2035 | Phenol red-HRP H2O2 redox cycling, absorbance 600 nm | Potency, µM (doses to about 115 µM), actives largely listed as inhibitors | hit rate 40% among 150
# HEK293 viability: HEK-293 cytotoxicity, GALK inhibitor secondary; shares compounds with Pol eta inh-1; HEK-293 viability, ATP luminescence (CellTiter-Glo), 24/48 h; Potency, µM (titrated, usually from 46.1 µM), most hits filed as inhibitors; hit rate 10% among 170; AID 2547
# Pol kappa inh-2: confirmation of human DNA polymerase kappa inhibitors; shares compounds with Pol eta inh-1; purified Pol-kappa, fluorescent strand-displacement substrate; Potency, µM, usual class: inhibitors; hit rate 76% among 920
# Pol eta inh-2: Pol eta (human) inhibition, cherry-pick confirmation; shares compounds with Pol eta inh-1; Pol eta primer extension, TAMRA/BHQ fluorescence, 10 min; Potency, µM, most hits filed as inhibitors; hit rate 64% among 2,600; AID 720502
# Numbers stand for hits; – = inactive; ? = inconclusive; · = no result shown; [ ] = remark or other dose. The call rests on the fitted dose curve; in most records, active means well fitted curve in the direction sought with a large enough effect; inconclusive means small, poorly fitted or top-dose-only effect, or another doubt; inactive means no such curve, though single readings can be large; an effect the other way counts as inactive or inconclusive.
SMILES,Pol eta inh-1,Pol kappa inh-1,Pol iota inh,WRN helicase inh,FEN1 inh,POLB inh,Pol eta inh-2,others
O=C1CC(c2ccco2)CC(O)=C1C=Nc1ccc(Br)cc1 (centres undefined),?,?,?,–,–,?,·,
CCOC(=O)CCC(=O)O[C@H]1C(O[C@@H]2C(C)[C@H](O[C@H]3C[C@@](C)(OC)C(O)C(C)O3)C(C)C(=O)OC(CC)[C@@](C)(O)C(O)[C@H](C)C(=O)C(C)C[C@]2(C)O)OC(C)CC1N(C)C (some centres undefined),·,–,·,·,·,·,·,
COc1ccc2c(c1)c(=O)oc1c(C)c(OC(C)C(=O)N[C@@H](Cc3c[nH]c4ccc(O)cc34)C(=O)O)ccc12 (some centres undefined),20µM,?,?,–[11.6 µM],–,?,48,
Cc1ccc2c(c1)c(=O)c1ccccc1n2CCCC(=O)Nc1ccc(Cl)c(Cl)c1,–,–,–,·,–,–,·,
CCN(c1ccc(NC(=O)COC(=O)/C=C/c2ccco2)cc1)C(C)C,–,–,–,–,–,·,·,
COc1ccc(C(C)=O)cc1COc1ccccc1[N+](=O)[O-],–,–,–,–,–,–,·,
COc1ccc(C(=O)CSc2cc(C)[nH]c(=O)n2)cc1,20µM,79µM,?,–[11.6 µM],–,5.6µM,?,
CC(=O)N1CCc2cc(S(=O)(=O)CCC(=O)NCc3cccs3)ccc21,–,–,–,–,–,–,·,
Cc1ccc2c(c1)c(=O)c1ccccc1n2CCCC(=O)Nc1ccc(Cl)cc1C,89µM,–,–,·,–,?,·,Pol kappa inh-2=?
CC(=O)C1CCC2C3CC(C)C4=CC(=O)CC[C@@]4(C)C3C(O)C[C@@]12C (some centres undefined),·,–,·,·,·,·,·,
CN(C)C(=O)c1ccc(-c2nccc(NCc3cccnc3)n2)cc1,·,–,·,·,·,·,·,
Cc1ccc(CNC(=O)CSc2nc(=O)n3ccc(C)cc3n2)cc1,28µM,·,·,–,·,·,?,
Cc1cccc(Oc2ccc3c(c2)Oc2ccccc2NC3=O)c1,50µM,?,71µM,·,–,13µM,?,
COc1ccc(/C=C/C(=O)O)cc1S(=O)(=O)N1CCCc2ccccc21,45µM,–,–,–[11.6 µM],–,?,60,
CS(=O)(=O)c1ncc(Cl)c(C(=O)N2CCN(c3cccc(Cl)c3)CC2)n1,–,–,–,·,–,–,·,
O=C1C2C3C=CC(CC3)C2C(=O)N1/N=C/c1ccc(O)cc1 (centres undefined),–,–,–,–,–,–,·,
C=CCn1c(SCc2nc3sc(C(=O)O)c(C)c3c(=O)[nH]2)nnc1-c1ccc(F)cc1,?,–,–,–,–,–,·,
Cc1ccc(NC(=S)N/N=C/c2ccc([N+](=O)[O-])s2)cc1,–,–,–,–,–,–,·,
COc1ccccc1NC(=O)C(=N\O)/C(C)=N/O,14.1µM,?,?,–,–,44.7µM,84.9,
COC(=O)c1ccc(NS(=O)(=O)c2ccc3[nH]c(=O)oc3c2)cc1,25µM,?,45µM,–[11.6 µM],–,35µM,?,
Nc1ccc(/C=C2\C=Cc3ccccc32)cc1,·,–,–,·,–,·,·,
N=C1/C(=C/c2ccc(OCc3ccccc3F)cc2)C(=O)N=C2SC(CC(=O)N3CCOCC3)=NN12,–,?,25µM,–,–,?,?,
COc1ccc(C2=NN(C(=O)CCCC(=O)O)C(c3cn(-c4ccccc4)nc3-c3ccccc3)C2)cc1 (centres undefined),–,?,20µM,0.3µM,–,?,?,Pol kappa inh-2=0.38
COc1ccc(OC)c(/C=N/Nc2nncn2/N=C/c2cc(OC)ccc2OC)c1,?,–,?,–,?,?,30,
CCOC(=O)c1sc(NC(=O)c2ccc3nc[nH]c3c2)nc1C,?,–,?,?,–,?,?,
SMILES,Pol eta inh-1,Pol kappa inh-1,Pol iota inh,WRN helicase inh,FEN1 inh,POLB inh,Pol eta inh-2,others
CC(C)(C)OC(=O)NCCCCC1=CC2=CC(=O)C(C)(O)C(=O)C2=CO1 (centres undefined),20µM,79µM,50µM,?,–,·,60,
COc1ccc2nc(N3C(=O)/C(=C/c4ccccc4)NC3=S)sc2c1,32µM,–,–,–,–,?,·,Pol kappa inh-2=?
CN1C(=O)Cc2cc(S(=O)(=O)CCC(=O)Nc3cccc(C(F)(F)F)c3)ccc21,–,–,–,·,–,–,·,
O=C(CCc1ccccc1)NNC(=O)Nc1ccccc1,–,–,–,–,–,–,·,
COc1ccc(/C=C2\SC(=S)N(NS(=O)(=O)c3ccc(C)cc3)C2=O)c(OC)c1,?,–,–,–,–,?,21,
COc1cc(/C=C2/C(=N)N3N=C(CC(=O)N4CCOCC4)SC3=NC2=O)ccc1OC(C)c1ccccc1 (centres undefined),?,–,?,–,–,–,·,
COc1cccc(/C=N/N2C(=O)CSC2=S)c1O,–,?,?,?,–,?,?,
CCOc1ccc(-c2ccc(/C=C3/C(=N)N4C(C)=CSC4=NC3=O)o2)c([N+](=O)[O-])c1,14µM,?,40µM,?,–,35µM,?,
O=c1cc(-c2ccccc2)[nH]n1-c1ccccc1,–,–,?,–,?,·,·,
N#Cc1c(/N=C/c2ccc(-c3ccc(C(=O)O)c(Cl)c3)o2)sc2c1CCCC2,22µM,–,–,–,–,·,?,
N=C1/C(=C\c2ccc(Br)o2)C(=O)N=C2SC(CC(=O)N3CCCCC3)=NN12,22µM,32µM,?,?,?,?,85,
COc1ccc(-c2ccc(=O)n(CC(=O)Nc3cc(OC)ccc3OC)n2)cc1,–,–,–,·,–,–,·,
CS(=O)(=O)C1=NSC2=NC(=O)/C(=C\c3cccn3-c3ccccc3Cl)C(=N)N21,40µM,?,?,–[11.6 µM],?,35µM,?,
CCOc1ccc(N/C=C/C(=O)c2ccc(OC)c(OC)c2)cc1,–,–,–,–,–,–,·,
CC(C)S(=O)(=O)C1=NSC2=NC(=O)/C(=C\c3ccc(-c4cccc(C(=O)O)c4)o3)C(=N)N21,7.94µM,28.2µM,5.62µM,?,22.4µM,31.6µM,30.1,Pol kappa inh-2=16.8
CC(C)n1c(O)c(/C=C2\C=NN=C2c2ccccc2)sc1=S,–,–,–,–,–,–,·,
